Mdm2 MdmX PPI = disrupts the human Mdm2-MdmX interaction; O15151+Q00987; SaOS-2 split-luciferase Mdm2/MdmX complementation, luminescence; inhibition, % at 8 µM; actives 3% (n = 330,000);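 active = inhibition of at least 50% at 8 µM in the primary screen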
Target sequence (O15151 whole entry, looked up): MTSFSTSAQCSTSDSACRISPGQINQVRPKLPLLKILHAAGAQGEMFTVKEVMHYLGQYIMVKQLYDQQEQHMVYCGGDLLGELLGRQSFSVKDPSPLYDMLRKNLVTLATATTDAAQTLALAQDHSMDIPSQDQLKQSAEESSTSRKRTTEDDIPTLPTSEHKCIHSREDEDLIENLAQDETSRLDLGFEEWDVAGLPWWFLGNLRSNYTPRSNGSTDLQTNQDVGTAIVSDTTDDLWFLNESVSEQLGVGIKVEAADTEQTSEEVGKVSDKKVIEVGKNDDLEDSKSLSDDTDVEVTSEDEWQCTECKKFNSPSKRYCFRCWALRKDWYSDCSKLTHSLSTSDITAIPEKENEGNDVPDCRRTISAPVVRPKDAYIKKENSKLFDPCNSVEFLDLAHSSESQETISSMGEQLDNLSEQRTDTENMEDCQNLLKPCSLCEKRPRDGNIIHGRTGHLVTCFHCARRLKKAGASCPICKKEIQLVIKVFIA
Target sequence (Q00987 whole entry, looked up): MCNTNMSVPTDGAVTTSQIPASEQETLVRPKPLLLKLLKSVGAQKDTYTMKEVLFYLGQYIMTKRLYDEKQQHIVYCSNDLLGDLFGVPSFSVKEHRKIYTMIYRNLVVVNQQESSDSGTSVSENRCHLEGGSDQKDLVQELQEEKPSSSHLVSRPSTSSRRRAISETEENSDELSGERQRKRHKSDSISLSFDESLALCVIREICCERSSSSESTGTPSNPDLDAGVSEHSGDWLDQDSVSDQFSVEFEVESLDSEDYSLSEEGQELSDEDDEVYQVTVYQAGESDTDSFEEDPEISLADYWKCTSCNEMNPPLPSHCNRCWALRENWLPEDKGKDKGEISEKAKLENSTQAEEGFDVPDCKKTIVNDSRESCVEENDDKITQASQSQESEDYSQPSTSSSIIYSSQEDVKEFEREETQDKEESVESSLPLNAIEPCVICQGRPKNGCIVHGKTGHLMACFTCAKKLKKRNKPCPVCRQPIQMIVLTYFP
Jurkat NFkB inh = inhibitors of the PMA/ionomycin-induced NF-kB reporter in Jurkat cells | PMA/ionomycin-induced NF-kB luciferase reporter, luminescence | inhibition, % at 4 µM | actives 0.53% (n = 330,000) | AID 435003; in the data active = inhibition above about 50%
CSC inhib = cancer stem cell inhibition | AID 2717 | inhibition, % at 7.5 µM | cancer stem cell-like cells viability, luminescence | actives 1.1% (n = 300,000); in the data active = inhibition above about 75%; tested in HMLE shEcad cells
Gli-Sufu antag = antagonists of Gli-Sufu signaling; Sufu-KO-LIGHT fibroblasts, Gli luciferase reporter luminescence; inhibition, % at 5 µM; actives 0.74% (n = 340,000);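 active = inhibition above about 55%, limit read from the data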;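 also: 0% = DMSO-treated cells and 100% = wells with medium but no cells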
Beta cell apopt = beta cell apoptosis inhibition. actives 0.8% (n = 300,000). protection from apoptosis, % (no concentration beside the values). INS-1E cytokine-induced death, ATP luminescence, 48 h; percent of positive-control rescue, neutral wells zero;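 active = Every replicate reaches about 75%, or at least half do and their mean reaches it too, limit read from the data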;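 also: 0% = cytokine-treated negative control wells and 100% = positive control rescue; higher means more ATP so stronger rescue from cytokine killing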
697 NFkB inh = lowers PMA/ionomycin-induced NF-kB signal in 697 B cells. 697 B-cell NF-kB luciferase reporter, 16 h. inhibition, % at 4 µM. actives 0.33% (n = 330,000). AID 435022; in the data active = inhibition above about 35%
Mdm2 MdmX conf = human Mdm2/MdmX binding inhibition, confirmed; shares compounds with Mdm2 MdmX PPI; luminescent assay; inhibition, % at 8 µM; actives 55% (n = 10,000); AID 489028; in the data active = inhibition above about 40%
Full FLuc ctr = counter-screen for Mdm2/MdmX inhibitors: full-length luciferase. shares compounds with Mdm2 MdmX PPI. SaOS-2 full-length luciferase counterscreen, luminescence. inhibition, % at 8 µM. actives 77% (n = 6,200);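 active = mean inhibition at 8 µM reaching about 37%, which flags the compound as non-specific, limit read from the data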;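 also: p53-null SaOS-2 cells with luciferase driven by a doxycycline-inducible promoter; compound on cells about two nights before reading with doxycycline added after day one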
Numbers without * were called inactive; nt = no result given. Most compounds without a hit are left out; they make up all but 4.5% or so of the library.

SMILES | Mdm2 MdmX PPI | Jurkat NFkB inh | CSC inhib | Gli-Sufu antag | Beta cell apopt | 697 NFkB inh | Mdm2 MdmX conf | Full FLuc ctr
CCc1ccc(C(C(=O)NC2CCCC2)N(C(=O)/C=C/C(=O)Nc2cc(C)on2)c2ccccc2C)cc1 (stereo not drawn) | 77* | 9 | 25 | 15 | -4 | 12 | 75* | 59*
COc1ccc(NC(=O)N(C)C[C@H]2Oc3c(NC(=O)Nc4ccc(C(F)(F)F)cc4)cccc3C(=O)N([C@H](C)CO)C[C@@H]2C)cc1 | 60* | 12 | nt | -3 | 0 | 20 | 43* | 69*
CCn1c(=O)c2cc(C(=O)NCCCOC)sc2c2ccccc21 | 64* | 14 | 31 | 8 | 0 | 19 | 49* | 103*
Cc1ccc(NC(=S)N(CCC(C)C)C(C)c2ccncc2)c(Cl)c1 (stereo not drawn) | 3 | 3 | 4 | 7 | -2 | 11 | nt | nt
Cc1cc(=O)oc2c1ccc1oc(/C(=N/O)c3ccccc3)c(C)c12 | 58* | -4 | 42 | 18 | 10 | -10 | 28 | nt
CSc1nc(N)nc(SCCS(=O)(=O)c2ccc(Cl)cc2)c1C#N | 57* | 23 | 26 | 23 | 10 | -3 | 23 | nt
O=C(Nc1cc(S(=O)(=O)N2CCOCC2)ccc1N1CCOCC1)c1ccc([N+](=O)[O-])s1 | 37 | 17 | -10 | -3 | 1 | 6 | nt | nt
CCCCN(CC)c1nc(-c2ccncc2)nc2ccccc12 | 35 | -2 | 30 | 11 | -7 | -11 | nt | nt
COc1cccc(CNC(=O)C2CCN(c3nnc(N4CCCC4=O)s3)CC2)c1 | -6 | -3 | -13 | -5 | -5 | -11 | nt | nt
Cc1cccc2c1-c1sc(C(=O)Nc3ccccc3N3CCN(C)CC3)cc1CO2 | 65* | 2 | 102* | 5 | 4 | 11 | 38 | 68*
O=C(c1ccccc1NS(=O)(=O)c1cccc([N+](=O)[O-])c1)N1CCCC1 | 25 | -11 | 1 | -3 | nt | 9 | nt | nt
COc1ccc(-c2noc(N3CCCC(C(=O)Nc4ccc(C(C)=O)cc4)C3)n2)cc1 (stereo not drawn) | 10 | -27 | 2 | -26 | 4 | -91 | nt | nt
COc1ccccc1/C=N/Nc1cc(C)nc(N2CCOCC2)n1 | -7 | 6 | -4 | 4 | -8 | 9 | nt | nt
Cc1cc(C)c(C)c(S(=O)(=O)N2CCC(C(=O)NNC(=O)c3ccccc3O)CC2)c1C | 67* | -1 | -8 | -1 | 37 | 11 | 66* | 45*
O=S(=O)(c1ccc(Cl)cc1)N1CCCc2ccccc21 | 10 | 3 | -6 | 5 | nt | 13 | nt | nt
Cc1onc(-c2ccccc2)c1C(=O)Nc1ccc(Cl)c(S(=O)(=O)N2CCOCC2)c1 | -19 | -3 | nt | 0 | 3 | 3 | nt | nt
O=[N+]([O-])c1ccc(-c2nc(-c3cccs3)c(-c3cccs3)[nH]2)cc1 | 56* | 2 | -4 | 3 | 32 | -13 | 15 | nt
CC1CCN(CCc2nc3cc(NC(=O)COc4ccc(Cl)cc4)ccc3n2C)CC1 | 57* | 5 | 1 | 36 | nt | 0 | 35 | nt
COC(=O)c1ccccc1C(=O)N1CCC(CCC(=O)NC2CC2)CC1 | 17 | 1 | -2 | 3 | -1 | 5 | nt | nt
CCOc1cc(/C=C2\C(=O)N(Cc3ccc(C)cc3)C(C)=C2C(=O)OC)ccc1O | -1 | 14 | 36 | -6 | -1 | -2 | nt | nt
Cc1ccnc(NS(=O)(=O)c2ccc(NC(=O)c3cc(=O)c4ccccc4o3)cc2)n1 | -4 | 11 | 8 | 26 | -7 | 5 | nt | nt
O=C(CCCCCCCC(=O)N1CCCC1)N1CCCC1 | nt | nt | nt | 4 | nt | nt | nt | nt
N#C/C(=N\Nc1ccccc1)C(N)=S | 37 | 10 | 8 | 13 | 9 | -19 | nt | nt
NC(CCCCc1ccccc1)c1cccc2ccccc12 (stereo not drawn) | 43 | 7 | 29 | nt | -1 | -1 | nt | nt
CCc1ccc(S(=O)(=O)N2CCN(C(=O)c3cccnc3)CC2)cc1 | -1 | 2 | nt | 2 | nt | 3 | nt | nt
SMILES | Mdm2 MdmX PPI | Jurkat NFkB inh | CSC inhib | Gli-Sufu antag | Beta cell apopt | 697 NFkB inh | Mdm2 MdmX conf | Full FLuc ctr
Cc1ccc(Cl)cc1N1CCN(C(=O)c2cn(C)c(=O)c3c2c2ccccc2n3C)CC1 | 69* | 38 | 88* | 7 | nt | -13 | 63* | 42*
Cc1sc2ncnc(NCC3(N4CCOCC4)CCCCC3)c2c1C | -2 | 11 | 45 | 23 | 25 | 3 | nt | nt
Cc1ccc(Cl)cc1N1CCN(Cc2nc3c(c(=O)[nH]c(=O)n3C)n2CCc2ccccc2)CC1 | 64* | 18 | 5 | 1 | 29 | 5 | 14 | nt
O=C(NC1CCCN(CCc2ccccc2)C1)C1CCCC1 (stereo not drawn) | -21 | 6 | -1 | 16 | nt | 7 | nt | nt
O=C1c2ccc(Cl)cc2S(=O)(=O)c2cccc(C(=O)N3CCC(Cc4ccccc4)CC3)c21 | 68* | -1 | 123* | 3 | 3 | 14 | -3 | nt
COc1ccc(CCNC(=O)c2cc3c(=O)n4ccccc4nc3n(C3CCCCC3)c2=N)cc1 | 61* | 14 | -12 | 18 | 20 | -68 | 38 | 69*
O=C(NN=C(c1ccccc1)c1ccccn1)c1ccccc1 | 91* | 45 | 57 | 54 | 103* | -30 | 58* | 27
Cc1c(C(=O)Nc2ccncc2)sc2nc(-c3ccc(F)cc3)cn12 | 67* | 0 | 10 | 20 | 37 | -30 | 9 | nt
COc1ccccc1OCc1nc(C#N)c(NCCCn2ccnc2)o1 | 8 | -14 | 6 | -11 | -1 | -25 | nt | nt
CC1(C)Cc2c(c(N3CCOCC3)nc3sc4c(NCCN)ncnc4c23)CO1 | nt | nt | nt | 7 | nt | nt | nt | nt
COc1ccc(N(CC(=O)NCc2ccco2)C(=O)CCC(=O)Nc2nccs2)c(OC)c1 | -5 | -14 | 2 | -10 | -7 | 15 | nt | nt
O=C(Nc1nccs1)c1cccc(N2C(=O)c3cccc4c([N+](=O)[O-])ccc(c34)C2=O)c1 | 87* | -7 | 36 | 11 | 2 | -43 | 9 | nt
COc1ccccc1-c1cc(C(F)(F)F)nc(S(=O)(=O)CCCC(=O)N2CCCCC2C)n1 (stereo not drawn) | 97* | -9 | 65 | -8 | -36 | -24 | 69* | 20
O=C(CN(Cc1ccccc1)C(=O)CCl)c1cccc(Br)c1 | 100* | 4 | 16 | -6 | 10 | 12 | 80* | 60*
O=C(Nc1ccc(S(=O)(=O)NC2=NCCCCC2)cc1)c1cc(S(=O)(=O)N2CCOCC2)ccc1F | 24 | -10 | -7 | -3 | 1 | 2 | nt | nt
CCN(CC)CCN(C(=O)Cn1nnc(-c2ccc(OC)c(OC)c2)n1)C(C(=O)NC1CCCC1)c1ccc(F)cc1 (stereo not drawn) | 75* | 8 | 12 | -2 | 3 | 2 | 25 | nt
CN(C(=O)c1ccccc1C(=O)OCC(=O)c1ccc(Br)cc1)c1ccccc1 | -26 | 8 | 3 | -1 | 2 | -12 | nt | nt
